# Measurements from PubChem BioAssay AID485364 (National Center for Advancing Translational Sciences (NCATS), 2010).
# About 11,000 (3.1%) of roughly 360,000 compounds were called active. About 4% were inconclusive and are not listed. Calls come from the whole dose curve; as a rule, active = well fitted inhibition curve with a large enough effect; inconclusive = small, poorly fitted or top-dose-only effect; inactive = no such curve, though single readings can be large or run the other way. Only a selection was taken, and actives are over-represented in it overall.
# Biological target: Schistosoma mansoni thioredoxin glutathione reductase (TGR) (UniProt Q962Y6)
# Assay: qHTS Assay for the Inhibitors of Schistosoma Mansoni Peroxiredoxins; note: nearly all actives have a fitted effect of over 60% in size
# Conditions: purified TGR, DTNB reduction, TNB absorbance 405 nm; series mostly up to 114 µM; activity change, negative = inhibition: at the top concentration
# How it was run: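 Kinetic colorimetric format: TGR-catalysed, NADPH-driven DTNB reduction monitored via TNB absorbance. Enzyme dispensed at 20 nM; compound exposure 15 min at room temperature before reaction start.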
# % is set by controls: 0 for no effect and ±100 for the full control effect; potency is the fitted concentration of half-maximal effect.
Compound,"activity change, negative = inhibition",Potency
O=C(Nc1ccc(N2CCCC2=O)cc1)c1cncc(Br)c1,-7.27% (inactive),
COc1ccccc1NC(=O)Cn1cnc2ccc(S(=O)(=O)N3CCC(C)CC3)cc2c1=O,-3.41% (inactive),
Cn1c(=O)c2c(-c3ccccc3Br)n(Cc3ccccc3)cc2n(C)c1=O,4.79% (inactive),
COC(=O)c1cc2occc2n1Cc1nc(-c2ccc(C)cc2)oc1C,-25.2% (inactive),
CCCOC(=O)c1c(NC(=O)c2cc3nc(-c4ccc(OC)cc4)cc(C(F)(F)F)n3n2)sc2c1CCCC2,53.4% (inactive),
COc1ccccc1C(=O)N/C(=C/c1ccc2c(c1)OCO2)C(=O)Nc1cccc(C(=O)O)c1,6.54% (inactive),
Oc1c(CN2CCCC2)cc(COCc2ccccc2)c2cccnc12,,22.4 µM (active)
COc1ccc(Cl)cc1S(=O)(=O)N1CCC(c2ccncc2)CC1,-0.887% (inactive),
COc1ccc(CCNC(=O)C(=O)NCC(c2ccco2)S(=O)(=O)c2cccs2)cc1OC (stereo unspecified),,3.55 µM (active)
CCOc1cccc(C(=O)Nc2nnc(S(=O)(=O)N(C)c3ccc(C)cc3)s2)c1,2.45% (inactive),
COC(=O)c1ccc(OC)c(Cn2c(=O)n(Cc3ccccc3)c(=O)c3c2c2cc(OC)ccc2n3C)c1,-8.64% (inactive),
CCOC(=O)c1cccc(NS(=O)(=O)c2cn(C)c(C)n2)c1,1.53% (inactive),
Cc1c(C(=O)Nc2cccc(Cl)c2)oc2ccc(S(=O)(=O)N3CCOCC3)cc12,1.77% (inactive),
CCN(CCCNC(=O)Cn1ncc2c3ccccc3n(C)c2c1=O)Cc1ccccc1,-0.585% (inactive),
CC1CN(C(=O)N2CCC(C(=O)NCc3ccco3)CC2)c2cc(Cl)ccc2O1 (stereo unspecified),2.23% (inactive),
O=C(NC1CCCC1)C(c1ccco1)N(C(=O)c1ccco1)c1ccc(F)cc1 (stereo unspecified),0.474% (inactive),
COc1cc(CN(CC2CCCO2)C(=O)c2ccccc2F)cc(OC)c1OC (stereo unspecified),-7.23% (inactive),
Cc1ccc(CNC(=O)C(=O)c2cn(CC(=O)N3CCCC3)c3ccccc23)cc1,-1.65% (inactive),
Cc1c(C(=O)O)cccc1-n1c(C)cc(/C=C2\C(=O)NC(=O)N(c3ccc4c(c3)OCO4)C2=O)c1C,,14.1 µM (active)
Cc1c(-c2ccccc2)cn2c1-c1ccc(C)n1CC2,,35.5 µM (active)
CC1CCCN(CC(O)COCc2ccccc2)C1 (stereo unspecified),1.25% (inactive),
COc1ccc(CCNC(=O)C(Sc2ccccn2)c2ccccc2)cc1OC (stereo unspecified),2.91% (inactive),
Cc1ccc(Cl)cc1NC(=O)CCC(=O)N1CC(C)Sc2ccccc21 (stereo unspecified),0.838% (inactive),
CCOc1ccc(Nc2nc3c(S(=O)(=O)c4cccc(Cl)c4)nnn3c3ccsc23)cc1,0.289% (inactive),
O=C(c1ccc(Cl)s1)N(Cc1nnc(-c2ccccc2Cl)o1)C1CC1,-7.47% (inactive),
C/C(=C\c1ccco1)C1Nc2cccc3cccc(c23)N1,,3.55 µM (active)

Compound,"activity change, negative = inhibition",Potency
COc1cccc(CNC(=O)Cn2ncn3c(cc4ccccc43)c2=O)c1,1.74% (inactive),
CCOCCCNC(=O)c1c(NC(=O)Cc2coc3c(C)c(C)ccc23)sc2c1CCC2,-12.2% (inactive),
O=C(CC1Oc2ccccc2NC1=O)NCc1ccc(F)cc1 (stereo unspecified),-0.707% (inactive),
Cc1ccc(C)c(N2CCN(C(=O)Cc3c(C(=O)O)c(C)cn3C)CC2)c1,-12% (inactive),
Cc1cc(C)c(S(=O)(=O)n2cc(C(C)C(N)C(=O)O)c3ccccc32)c(C)c1 (stereo unspecified),,10 µM (active)
CCCCOC(=O)CNc1nnc(SCC(=O)OCC)[nH]c1=O,,14.1 µM (active)
CCN(CC)c1nn2c(=O)c(C(=O)NCCc3ccccc3)cnc2s1,37.5% (inactive),
COc1c(Cl)cc(C(=O)N(Cc2ccccc2F)C2CCS(=O)(=O)C2)cc1Cl (stereo unspecified),15.1% (inactive),
CCOc1ccc(NC(=O)Cn2c(=O)n(CCCC(=O)NCc3ccc4c(c3)OCO4)c(=O)c3ccccc32)cc1,-0.638% (inactive),
CSc1nc(=O)c2c(n1C)NC(=O)CC2c1ccccc1OC(C)C (stereo unspecified),3.1% (inactive),
CC(=O)c1ccc(NS(=O)(=O)c2ccc(-c3cc(C)no3)s2)cc1,-8.37% (inactive),
COc1ccc(-c2[nH]c3c(c2-c2c(-n4cccc4)n(C)c(=O)n(C)c2=O)c(=O)n(C)c(=O)n3C)cc1,0.0872% (inactive),
COc1cccc(C2Nc3cccc4cccc(c34)N2)c1,,20 µM (active)
CCOC(=O)C1CCCN(C(=O)c2ccc(-n3ccc4ccccc43)s2)C1 (stereo unspecified),9.63% (inactive),
COc1ccccc1CNc1nccn(-c2ccc(F)cc2)c1=O,4.78% (inactive),
COc1ccc(Nc2ncc3c(n2)CCN(C(=O)OC(C)(C)C)C3)cc1,1.18% (inactive),
Cc1cccc(NC(=O)CSc2nnc(CNC(=O)c3cccc(C)c3)n2-c2ccccc2)c1,7.13% (inactive),
N=C1C(c2nc3ccccc3s2)=C(O)CN1NC(=O)c1ccc([N+](=O)[O-])cc1,,12.6 µM (active)
Cc1cccc(NC(=O)COC(=O)CCc2ccccc2)c1C,-1.65% (inactive),
CCOC(=O)N1CCC(NC(=O)c2cnn(-c3cccc(C)c3)c2C2CCN(C(=O)OC(C)(C)C)CC2)CC1,-12.9% (inactive),
Cc1cccnc1NC(=O)CSc1nnc(COc2ccc(C(C)C)cc2)n1C,16.3% (inactive),
Cc1ccccc1CNC(=O)CCc1cn(Cc2ccccc2C)c2ccccc12,-3.66% (inactive),
CCOC(=O)c1[nH]c(C)c(CCC(=O)N2CCN(c3ccccc3)CC2)c1C,7.18% (inactive),
CCN1C(=O)[C@H]2[C@@H](c3ccc(SC4CCCCC4)c(OC)c3)N[C@@](Cc3ccccc3)(C(=O)OC)[C@H]2C1=O,-11.9% (inactive),
Cc1ccc(CCNC(=O)Cn2c(-c3cccs3)cc3cc(F)ccc32)cc1,-2.72% (inactive),
